Structures are written as SMILES. Results filed as inconclusive are left out. Calls of active or inactive are those of the source. Calls follow the shape of the dose curve; as a rule, active = well fitted curve in the direction sought with a large enough effect; inconclusive = small, poorly fitted or top-dose-only effect, or another doubt; inactive = no such curve, though single readings can be large; an effect the other way counts as inactive or inconclusive. Where a SMILES comes first, the peptide text is derived from it. [ ]: non-standard residue; d: D form.

For 14 molecules, Potency results are on record in PubChem BioAssay (NCATS).
Also: nearly all actives have a fitted effect of over 70% in size.
Potency is read from the fitted curve at half-maximal effect.

One test is described as follows: Primary qHTS for inhibitors of nuclear receptor binding SET domain protein 2 (NSD2) in an isogenic RCH-ACV NSD2 p.E1099K mutant (9B) (AID 1645876). The note with it: RCH-ACV NSD2 E1099K (9B) viability, CellTiter-Glo, 72 h; series mostly up to 44.9 µM.
Take `C=C1CCC2[C@](C)(CO)C(O)CC[C@]2(C)C1C/C=C1/C(=O)OCC1O` (some centres undefined): the Potency was 7.42 µM (active).

As to `Cc1c(-c2cnccn2)ssc1=S`, the Potency was 16.6 µM (active).

For the molecule `CC1(C(=O)O)CCC2(C)CCC3(C)C(=CC(=O)C4C5(C)CCC(OC6OC(C(=O)O)C(O)C(O)C6OC6OC(C(=O)O)C(O)C(O)C6O)C(C)(C)C5CCC43C)C2C1` (centres undefined), the Potency result is “inactive”.

A further test is described as follows: Primary qHTS for inhibitors of nuclear receptor binding SET domain protein 2 (NSD2) in an RCH-ACV wild type WT cells (2C) (AID 1645877). Conditions: RCH-ACV (leukaemia line) NSD2 WT (2C) viability, CellTiter-Glo, 72 h; series mostly up to 44.9 µM. In general terms: qHTS replaces the single test concentration by a dilution series.
On to `CC(C)C[C@@H]1NC(=O)[C@@H](C(C)C)NC(=O)[C@@H]2CCCN2C(=O)[C@@H](CC(=O)O)NC(=O)[C@@H](Cc2c[nH]c3ccccc23)NC1=O` (cyclo(L[dW][dD]P[dV])), for which the Potency entry is “inactive”.

For `O=C(/C=C/c1cccnc1)NCCCCC1CCN(C(=O)c2ccccc2)CC1`, the Potency is 0.0047 µM (active).

With `CC(/C=C1\SC(=S)N(CC(=O)O)C1=O)=C\c1ccccc1`, the Potency entry is “inactive”.

For `Cn1cc(/C=C/C(=O)c2cccc(F)c2)cc1/C=C/C(=O)NO`, the Potency was 18.6 µM (active).

Take `COc1ccnc2[nH]cc(C(=O)C(=O)N3CCN(C(=O)c4ccccc4)C[C@H]3C)c12`: the Potency result was “inactive”.

Turning to `COc1ccc(-n2cnc3cc(C(=O)N4CCCCC4)ccc32)cc1`, the Potency result is “inactive”.

In the case of `CCC1CCCCN1C(=O)n1ncc(C(O)(c2ccccc2)c2ccccc2)n1` (centres undefined), the Potency was 14.8 µM (active).

For the molecule `CCN1C(=O)CNc2ncc(-c3ccc(-c4ncn[nH]4)nc3C)nc21`, the Potency was 0.742 µM (active).

For `O=C1OC(COc2ccccc2[N+](=O)[O-])CC1Cc1ccccc1` (centres undefined), the Potency entry was “inactive”.

`O=C(/C=C/c1ccc2ccc(C(F)(F)F)cc2n1)c1ccncc1`: the Potency was 2.09 µM (active).

In the case of `C[C@H]1CC2[C@@H]3CCC4=CC(=O)C=C[C@]4(C)[C@@]3(F)[C@@H](O)C[C@]2(C)[C@@]1(O)C(=O)CO` (some centres undefined), the Potency is 0.105 µM (active).
